BCR signal inh = chronic active BCR signaling inhibition; ABC-DLBCL IkBa-CBG/CBR reporter, luminescence ratio, 4 h; Potency, µM (top dose mostly 46.1 µM), most hits filed as inhibitors; hit rate 0.05% among 340,000; active = well fitted inhibition curve with a large enough effect in the signal ratio, with a control signal flat, not every such curve was filed as active; inconclusive = small, poorly fitted or top-dose-only effect, or effect the other way, or a change in a side signal; the % refers to the signal ratio
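Concentration-response series (up to 46 uM) were applied to TMD8 dual-reporter cells for 4 h at 37C with doxycycline. Green/red ratio, after filter-overlap correction, defined %Activity; red signal alone was normalised to basal cells and zero luminescence.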
D1 potentiator = enhances dopamine response at the human D1 receptor; P21728; HEK293 TREx D1 cells, calcium flux, dopamine EC20 potentiation; potentiation, % at 10 µM; hit rate 0.036% among 360,000; AID 504651; in the data active = potentiation above about 30%
Target sequence (P21728 whole entry, looked up): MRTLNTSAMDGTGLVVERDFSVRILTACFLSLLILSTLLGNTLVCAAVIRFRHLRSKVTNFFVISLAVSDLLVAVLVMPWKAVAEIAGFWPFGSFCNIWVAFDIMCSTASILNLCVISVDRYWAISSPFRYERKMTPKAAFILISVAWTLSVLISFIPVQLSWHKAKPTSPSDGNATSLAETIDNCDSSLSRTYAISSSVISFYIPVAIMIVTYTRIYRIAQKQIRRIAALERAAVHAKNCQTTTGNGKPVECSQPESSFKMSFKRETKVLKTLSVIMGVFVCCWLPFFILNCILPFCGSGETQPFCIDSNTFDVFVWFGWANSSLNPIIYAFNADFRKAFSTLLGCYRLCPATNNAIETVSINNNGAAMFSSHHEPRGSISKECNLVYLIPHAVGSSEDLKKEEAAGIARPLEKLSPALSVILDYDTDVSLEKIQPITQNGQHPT
D1 antagonist = antagonists of human D1 dopamine receptor. HEK293 TREx D1 cells, calcium flux, dopamine EC80; stronger effect = lower value. hit rate 3.2% among 360,000. AID 504652. activity change, negative = inhibition, % at 10 µM. P21728; in the data active = activity change below about -30%
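HEK293 T-REx cells expressing inducible, force-coupled D1 receptor; no-wash Ca dye, 30–90 min RT. Cmpd → 180 s read at 1 Hz → EC80 DA → 180 s read.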
D1 agonist = human D1 receptor agonism. P21728. HEK293 T-REx D1 cells, calcium flux, agonist mode. activation, % at 2 µM. hit rate 1% among 360,000. AID 504660; in the data active = activation above about 30%
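Tetracycline-induced HEK293 TREx D1 cells, force-coupled to calcium signalling, were dye-loaded with a no-wash calcium kit. Compound was pin-added after a 10 s baseline. Fluorescence was read kinetically at 1 cycle/s for 180 s, with calcium rises flagged as agonism.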
DRD3 antagonist = antagonists of human D3 dopamine receptor; D3R cells, DiscoveRx beta-arrestin luminescence, antagonist mode; stronger effect = lower value; max response, negative = inhibition, %; hit rate 2.5% among 360,000; AID 652054; in the data active = max response below about -50%; inconclusive = no clear call, values can overlap the other calls
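Cells expressing the human receptor were seeded at 1500 cells/well, incubated overnight at 37 degrees C in 5% CO2, then exposed to library compounds with dopamine controls for 90 minutes at 37 degrees C before luminescent detection.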
DRD3 agonist = activates the human D3 dopamine receptor; P35462; D3R DiscoveRx beta-arrestin cells, luminescence, 90 min; max activation, %; hit rate 0.58% among 410,000; AID 652048; in the data active = max activation above about 30%
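Agonist mode: compounds and dopamine controls were applied to plated cells for 90 min at 37 degrees C after an overnight attachment at 1500 cells/well. Luminescent read-out followed 30 - 60 minutes at room temperature with DiscoveRx detection reagent.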
Numbers stand for hits; n = inactive; u = inconclusive; x = no result shown. A selection: hits, their analogues and other compounds. The true share with any hit is near 6%.

SMILES | BCR signal inh | D1 potentiator | D1 antagonist | D1 agonist | DRD3 antagonist | DRD3 agonist
COc1ccc(Cn2c(=O)n(Cc3ccco3)c(=O)c3oc4ccccc4c32)cc1 | x | n | n | n | x | n
CCSC1=NC2(CCN(C(=O)NC3CCCCC3)CC2)N=C1c1ccc(C)cc1 | x | n | n | n | x | n
COc1ccc(NC(=O)NCCN2CCCCC2)cc1 | u | n | n | n | n | n
CN(C(=O)c1ccno1)c1nnc(-c2ccccn2)s1 | n | n | -34.6 | n | n | n
CCOC(=O)C1=C(C)OC(=Cc2ccccc2)C1=O | x | x | x | x | n | n
COc1ccc(NC(=O)CN2CCC(C)CC2)cc1 | n | n | n | n | -69 | n
CN(C)S(=O)(=O)NCc1ccc2c(c1)OCO2 | u | n | n | n | n | n
Cc1ccc(Cn2c(C(=O)NCCCN3CCOCC3)cc3sccc32)cc1 | n | n | n | n | -51 | n
NC(=O)C1CCCN(C(=O)c2[nH]c(C(F)(F)F)nc2-c2ccccc2)C1 (stereo not given) | x | x | x | x | n | n
CCOC(=O)C1(C)CCN1C(=O)c1ccccc1Br (stereo not given) | x | x | x | x | n | n
COc1ccc(C2=Nn3c(nnc3-c3ccccc3OC)SC2)cc1 | x | n | n | n | x | x
Cc1cccc(N2CCN(c3ncnc4c3nc3n4CCCCC3)CC2C)c1 (stereo not given) | x | n | n | n | x | n
CCCCNC(=O)C1c2ccccc2OCC(=O)N1CCc1c[nH]c2ccccc12 (stereo not given) | x | x | x | x | n | n
O=C(C1CCCCN1S(=O)(=O)c1ccccc1[N+](=O)[O-])N1CCCC1 (stereo not given) | n | n | n | n | -53.3 | n
COc1ccc(N2C(=O)CC(N3CCN(c4ccccc4F)CC3)C2=O)cc1 (stereo not given) | n | n | n | n | -66 | n
O=C1/C(=C\c2cc(Cl)c(O)c(Cl)c2)SC(=S)N1Cc1ccccc1 | n | n | -85 | 412 | n | n
CCc1nn2c(=O)cc(COc3ccc(/C=C(\C#N)C(=O)Nc4ccc(F)cc4)cc3OC)nc2s1 | x | n | n | n | x | n
CCc1nc2cc(NC(=O)C3(C)CCCN(C(C)=O)C3)ccc2o1 (stereo not given) | x | x | x | x | n | n
CC(C)(C)OC(=O)N1CCC(c2c(C(=O)NCCN3CCCC3)cnn2-c2ccc(Cl)cc2)CC1 | x | n | n | n | x | n
CC(C)NC(=O)CCn1c(SCc2c(F)cccc2Cl)nc2c(sc3ccccc32)c1=O | x | n | n | n | x | n
NS(=O)(=O)c1ccc(CCNC(=O)CCCNC(=O)c2ccc(Cl)cc2)cc1 | n | n | -32.7 | n | n | n
O=C(Nc1cc(-c2nc3ccccc3o2)ccc1Cl)c1sc2c([N+](=O)[O-])cccc2c1Cl | x | n | n | n | x | n
O=C(O)c1ccc(Nc2ccc([N+](=O)[O-])c3nonc23)cc1 | n | n | n | n | -77 | n
COc1ccc(NC(=O)Cn2c(=O)n(-c3ccc(C)cc3)c(=O)c3c2c2cc(C)ccc2n3C)cc1 | x | n | n | n | x | n
CCOC(=O)c1cc2n(c1/N=C/N(C)C)-c1ccccc1C2=O | u | n | n | 90.2 | n | n
SMILES | BCR signal inh | D1 potentiator | D1 antagonist | D1 agonist | DRD3 antagonist | DRD3 agonist
CCCCNC(=O)C1(C)CCN1C(=O)c1cccc(OC(F)(F)F)c1 (stereo not given) | x | x | x | x | n | n
COCCNc1nc(NCCOc2ccccc2)c2sc(-c3ccccc3)cc2n1 | x | x | x | x | n | n
CCCCn1nc2cc(C(=O)NCC34CC5CC(CC(C5)C3)C4)ccc2c1OCC | n | n | n | n | -79 | n
FC(F)(F)c1cccc(NC(=S)N2CCN(c3ccccn3)CC2)c1 | n | n | -30 | n | -106 | n
CCN(CC)C(=O)c1sc(NC(=O)c2c(OC)cccc2OC)c(C#N)c1C | u | n | -30.1 | n | n | n
Cc1nn(-c2ccc(C(=O)O)cc2)c2c1C(=O)CC(C)(C)C2 | n | n | n | n | n | n
Cc1ccc(C(=O)C2CCN(CC(=O)Nc3ccc(N(C)C)cc3)CC2)cc1 | n | n | n | n | -81.9 | n
Cc1ccc(Cl)cc1NC(=O)CSc1nc2c(c(=O)[nH]1)CN(Cc1ccccc1)CC2 | x | n | -81 | n | x | n
COC1=C/C(=C/c2c(N)n3nc(CC(=O)N4CCCCC4)sc3nc2=O)C=CC1=O | n | n | n | n | n | n
S=C(Nc1ccccc1)Nc1nc2ccccc2n1CCOc1ccccc1 | n | n | n | n | n | n
Cc1ccc2c(c1)N(C(=O)CCC(=O)NC1CCC(C)CC1)CCO2 (stereo not given) | n | n | n | n | -96 | n
COC(=O)c1cc(Nc2cc(C)c3ccc(O)cc3n2)cc(C(=O)OC)c1 | n | n | n | n | n | n
COc1ccc(S(=O)(=O)N2CCC(Oc3cccc(C(F)(F)F)c3)CC2)cc1OC | x | n | -36 | n | x | n
O=C(NCCCN1CCOCC1)c1c(-c2ccccc2)oc2c1C(OCCCCCO)CCC2 (stereo not given) | x | x | x | x | n | n
Cc1cccc(-c2nc3c(cnn3-c3ccccc3)c(=O)n2-c2ccc(Cl)cc2)c1 | x | n | -36 | n | x | n
CCCC(=O)c1ccc(OCc2cn(CC(=O)c3ccc(O)cc3)nn2)cc1 | x | x | x | x | n | n
O=C(NCc1ccccc1)NC12CC3CC(CC(C3)C1)C2 | n | n | n | n | n | n
Cc1ccc(Cn2c(SCc3ccc(C(=O)NC4CCCCC4)cc3)nc3ccncc32)cc1 | x | n | n | n | x | n
C=Cc1ccc(Cn2c(=O)n(C)c(=O)c3sccc32)cc1 | u | n | -34 | n | n | n
Cc1ccc(O)c(CNc2cnc3ccccc3c2)c1 | u | n | -31 | n | n | n
O=C(CSc1nc(-c2ccccc2)cc(=O)[nH]1)Nc1ccccc1 | n | n | n | n | n | n
NC[C@@H](O)c1ccc(O)c(O)c1 | x | n | n | n | x | x
CC(C)c1ccc(NC(=O)c2ccc(F)c(S(=O)(=O)N3CCc4ccccc4C3)c2)cc1 | n | n | n | n | x | n
CCN1CCN(c2ncc3c(n2)CCN(Cc2ccc(Br)s2)C3)CC1 | x | n | n | n | x | n
CNCc1ccccc1Sc1cc(O)ccc1O | u | n | n | n | -55 | n
Cc1ccc(CSc2nc(-c3ccc(C(C)(C)C)cc3)nc3cc(=O)[nH]n23)cc1 | x | n | n | n | x | n
O=C(c1ccccc1-c1nc(-c2ccc(Cl)cc2)no1)N1CCCC1 | u | n | -35 | n | n | n
COc1cccc(-c2n[nH]nc2C2=CC(=O)C[C@H](c3ccc(F)cc3)C2)c1 | x | x | x | x | n | n
O=S(=O)(c1ccc2ccccc2c1)N1CCN(C2CCN(Cc3ccccc3)CC2)CC1 | n | n | n | n | -61 | n
